Laboratory results reported in PubChem BioAssay AID1508644 (National Center for Advancing Translational Sciences (NCATS), 2021).
Results filed as inconclusive are left out. Activity calls are given as the source filed them. The call rests on the fitted dose curve; in most records, active means well fitted inhibition curve with a large enough effect; inconclusive means small, poorly fitted or top-dose-only effect; inactive means no such curve, though single readings can be large or run the other way.

Biological target: Peripheral myelin protein 22 (Rattus norvegicus) (UniProt P25094)
Test: Cell-based HiBiT reporter assay to measure PMP22 protein expression in S16 Pmp22-HiBiT cells
Conditions: S16 Schwann Pmp22-HiBiT, NanoGlo luminescence, 48 h; series mostly up to 27.9 µM
Excerpt: Assay Provider: Jim Inglese Ph.D. National Center for Advancing Translational Science, National Institutes of Health, Rockville, MD CMT is a heterogeneous group of neurological disorders that affect approximately 1 in 2,500 people. In particular, the most common form of CMT, CMT1A is genetically linked to the duplication of the PMP22 gene which leads to Schwann cell overexpression, thus manifesting itself as a typical case of dose-sensitive diseases. To identify small molecule compounds that can mediate the expression of PMP22 we developed a phenotypic assay screening strategy by utilizing genome editing techniques to construct Schwann cell lines containing novel reporter technology to monitor the transcriptional or translational regulation of PMP22. For high sensitivity we use a bioluminescent reporter system embedded in the 3' UTR of the PMP22 gene (S16(c9) Pmp22-F2sN) to identify compounds that inhibit gene expression. […] We can further discriminate the effect of all transcriptionally active molecules on PMP22 translation or stability with an assay that incorporates a short NLuc peptide (HiBiT) at the C-terminus of expressed PMP22 (S16(f8) PMP22-HiBiT) allowing alpha complementation and luminescence detection of membrane-associated PMP22 protein. These assays were screened against the NCATS Sytravon Library Collection. Miniaturization of these assays to 1536-well plate format for quantitative high throughput screening (qHTS) yielded rich data sets immediately from the qHTS assay (S16(c9) Pmp22-F2sN), when compared with data from a cell viability assay (Cell TiterGlo) to identify compounds that decreased the output signals through cellular toxicity to streamline the selection process of actives for subsequent characterization using the HiBiT assay (S16(f8) PMP22-HiBiT).
Cell-based HiBiT reporter assay in S16 Pmp22-HiBiT cells PROTOCOL TABLE (format as described by Inglese J, Shamu CE and Guy RK. 2007) SEQUENCE No. (e.g., 1, 2, 3, etc.); PARAMETER (e.g., Cells, Incubation, Reagent, etc.); VALUE and DESCRIPTION. 1. Cells. Add 1,500 cells in 5 uL in growth media (DMEM High Glucose, No Phenol Red media + 10% heat-inactivated FBS + 1% Pen/Strep supplemented media) per well into Greiner 1536-well white/solid bottom high base, TC-treated plates. 2. Compounds. Library compounds and controls added at 23nL per well, transferred by Pin Tool. 3. Incubation. Incubate plates at 37C, 5% CO2, 95% RH for 48 h. 4. Media removal. Invert and centrifuge plates. 5. Reagent. Add 3uL NanoGlo HiBiT Lytic Detection Reagent per well of Greiner 1536-well plates. 6. Incubation. Incubate plates at room temperature for 15 min., protect from light. 7. Detector. NLuc luminescence measured using CCD-based camera (Viewlux). NOTES (numbers refer to Sequence numbers above; values are from representative experiments) 7. Luminescence Read: Clear filter; Exposure = 10 sec, Gain = High, Speed = Slow, Binning = 2X REFERENCES: 1. Inglese J, Shamu CE and Guy RK, Reporting data from high throughput screening of small molecule libraries, Nature Chemical Biology, 2007, 3(8): 438-441. doi.org/10.1038/nchembio0807-438 2. Yasgar A, Shinn P, Jadhav A, Auld DS, Michael S, Zheng W, Austin CP, Inglese J and Simeonov A, Compound Management for Quantitative High-Throughput Screening. J. Assoc. Lab. Auto., 2008, 13: 79-89. doi: 10.1016/j.jala.2007.12.004

Peripheral myelin protein 22 (Rattus norvegicus), sequence (P25094 whole entry, looked up): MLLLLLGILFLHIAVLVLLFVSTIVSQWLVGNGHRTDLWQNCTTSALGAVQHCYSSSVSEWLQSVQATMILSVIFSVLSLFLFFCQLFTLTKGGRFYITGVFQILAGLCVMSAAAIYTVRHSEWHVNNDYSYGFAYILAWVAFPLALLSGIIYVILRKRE

| Structure (SMILES) | Potency |
| --- | --- |
| COC(=O)c1ccccc1NC(=O)c1nc(S(=O)(=O)Cc2cccc(C)c2)ncc1Cl | 6.45 µM (active) |
| Cc1cccc(-n2c(=O)c3c(c4cc(C)ccc4n3C)n(CC(=O)NCCC3=CCCCC3)c2=O)c1 | inactive |
| Cc1cccc(N2CCN(C(=O)C3CCCN(S(=O)(=O)c4ccc5c(c4)oc(=O)n5C)C3)CC2)c1C (centres undefined) | inactive |
| COc1ccc(NC(=O)c2nc(S(=O)(=O)Cc3ccc(C)cc3)ncc2Cl)cc1 | 10.2 µM (active) |
| CCc1ccc(OCC(=O)Nc2cc3oc4ccccc4c3cc2OC)cc1 | inactive |
| Cc1cccc(CS(=O)(=O)c2ncc(Cl)c(C(=O)Nc3nc4ccc(F)cc4s3)n2)c1 | 3.63 µM (active) |
| COc1ccc(Nc2nc3c(S(=O)(=O)c4ccccc4)nnn3c3ccc(Cl)cc23)cc1 | inactive |
| Cc1c(Cl)cccc1NC(=O)c1oc2ccc(S(=O)(=O)N3CCC4(CC3)OCCO4)cc2c1C | inactive |
| Cc1cccc(Nc2c3c(nc4nncn24)CCC3)c1C | inactive |
| CCN(CC)CCNC(=O)c1cc(-c2ccc(Br)s2)nc2ccccc12 | inactive |
| Cc1ccc(C)c(NC(=O)Cn2c(=O)n(Cc3ccc4c(c3)OCO4)c(=O)c3ccc(C(=O)NC4CCCCC4)cc32)c1 | inactive |
| CCCn1c(=N)c(C(=O)NC(C)c2ccccc2)cc2c(=O)n3ccccc3nc21 (centres undefined) | inactive |
| CCOc1ccc(NC(=O)CSc2oc(-c3ccc(F)cc3)nc2S(=O)(=O)c2ccc(C)cc2)cc1 | inactive |
| COc1ccccc1-c1cc(C(F)(F)F)nc(S(=O)(=O)CCCC(=O)Nc2ccc(F)cc2F)n1 | 5.13 µM (active) |
| Cc1cc(C)c(NC(=O)Cn2c(=O)n(Cc3ccco3)c(=O)c3ccc(C(=O)NC4CCCC4)cc32)c(C)c1 | inactive |
| COc1ccccc1-c1cc(C(F)(F)F)nc(S(=O)(=O)CCCC(=O)Nc2ccccc2F)n1 | 10.2 µM (active) |
| Cc1ccc(NC(=O)N2CCc3cc(S(=O)(=O)N4CCC(C)CC4)ccc32)cc1F | inactive |
| COCCCNC(=O)c1ccc(-n2c(-c3ccccc3)cc3c2CCC(C)C3)cc1 (centres undefined) | 5.75 µM (active) |
| COc1ccccc1Nc1c2c(nc3ccc(NC(=O)/C=C/c4cccc(OC)c4OC)cc13)CCCC2 | 5.13 µM (active) |
| Cc1ccc(C)c(N2CCN(CCCNC(=O)Cn3c(-c4cccs4)cc4ccccc43)CC2)c1 | 7.24 µM (active) |

| Structure (SMILES) | Potency |
| --- | --- |
| COC(=O)CS(=O)(=O)c1nc2ccccc2nc1N1CCCCC1 | 14.5 µM (active) |
| CCOC(=O)c1c(NC(=O)c2nc(S(C)(=O)=O)ncc2Cl)sc(C(C)=O)c1C | 3.24 µM (active) |
| COc1ccccc1Nc1nn2c(=O)c3ccc(C(=O)Nc4ccc(F)cc4)cc3nc2s1 | 9.12 µM (active) |
| COc1ccc(NC(=O)c2oc3ccccc3c2NC(=O)Cc2ccc(F)cc2)c(OC)c1 | inactive |
| Cc1ccc(C)c(NC(=O)Cn2c(=O)n(Cc3ccccc3)c(=O)c3oc4ccccc4c32)c1 | 14.5 µM (active) |
| CCc1nnc(NC(=O)c2nc(S(C)(=O)=O)ncc2Cl)s1 | 10.2 µM (active) |
| COc1ccc(Br)cc1CC1C(=O)Nc2ccccc21 (centres undefined) | 9.12 µM (active) |
| O=C(NCCCN1CCN(c2ccc(F)cc2)CC1)c1cc2c(Cl)nc3ccccc3c2s1 | inactive |
| O=C(Cn1c(-c2cccs2)cc2cc(F)ccc21)NCCCN1CCN(c2ccccc2F)CC1 | 12.9 µM (active) |
| Cc1ccc(CN2C(=O)C(O)(c3c(C)[nH]c4ccccc34)c3ccccc32)cc1 (centres undefined) | inactive |
| CCS(=O)(=O)c1ncc(Cl)c(C(=O)Nc2c(C(=O)c3ccc(C)cc3)oc3ccccc23)n1 | inactive |
| Cc1ccc(S(=O)(=O)c2nnn3c2nc(NC2CCCCCC2)c2sccc23)cc1C | 14.5 µM (active) |
| Cc1ccc(NC(=O)c2nc(S(=O)(=O)Cc3cccc(C)c3)ncc2Cl)cc1 | 4.57 µM (active) |
| CC(=O)N1CCc2c(sc(NC(=O)CSc3ccccc3)c2-c2nc3ccccc3s2)C1 | 16.2 µM (active) |
| Cn1c(=O)oc2cc(S(=O)(=O)N3CCCC(C(=O)N4CCN(c5ccc(Cl)cc5)CC4)C3)ccc21 (centres undefined) | 4.07 µM (active) |
| CCCCS(=O)(=O)c1nc(-c2ccc(Br)cc2)cc(-c2ccccc2)c1C#N | inactive |
| Cc1ccc(C(=O)Nc2ccc(S(=O)(=O)N3CCC(c4nc5ccccc5s4)CC3)cc2)cc1 | inactive |
| CCc1ccc(NC(=O)Cn2c(=O)n(-c3ccc(OC)cc3)c(=O)c3ccc(C(=O)NCc4ccc(C)cc4)cc32)cc1 | inactive |
| O=C(Cn1c(-c2cccs2)cc2ccccc21)NCCCN1CCN(c2ccc(F)cc2)CC1 | 6.45 µM (active) |
